Bioassay records from PubChem.
Most compounds without a hit are left out; they make up all but 0.82% or so of the library.
LANA DNA inh: inhibitors of KSHV C-LANA binding to DNA, primary screen, biochemical, fluorescence polarization, FAM-LBS DNA, MBP-C-LANA, single point. Kaposi's sarcoma herpesvirus LANA C-terminal domain (residues 932-1162) DNA binding. inhibition, % at 9 µM. 340,000 compounds, 0.078% hits. AID 504423, 2011;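 active means highest replicate inhibition at or above 60% at 9 µM, even if other replicates fall short; inactive means all replicates below 60% inhibition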;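 further: 0% = neutral control wells and 100% = 4 µM acridine orange control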
E coli Lon inh: inhibitors of E. coli Lon protease, primary screen, biochemical, fluorescence polarization; P0A9M0; purified E. coli Lon protease; inhibition, % at 7.94 µM; 360,000 compounds, 0.42% hits; AID 602123, 2011; in the data active means inhibition above about 13%, passing the limit was not always enough;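 further: 0% = enzyme with probe and DMSO and 100% = no enzyme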
Target sequence (P0A9M0 whole entry, looked up): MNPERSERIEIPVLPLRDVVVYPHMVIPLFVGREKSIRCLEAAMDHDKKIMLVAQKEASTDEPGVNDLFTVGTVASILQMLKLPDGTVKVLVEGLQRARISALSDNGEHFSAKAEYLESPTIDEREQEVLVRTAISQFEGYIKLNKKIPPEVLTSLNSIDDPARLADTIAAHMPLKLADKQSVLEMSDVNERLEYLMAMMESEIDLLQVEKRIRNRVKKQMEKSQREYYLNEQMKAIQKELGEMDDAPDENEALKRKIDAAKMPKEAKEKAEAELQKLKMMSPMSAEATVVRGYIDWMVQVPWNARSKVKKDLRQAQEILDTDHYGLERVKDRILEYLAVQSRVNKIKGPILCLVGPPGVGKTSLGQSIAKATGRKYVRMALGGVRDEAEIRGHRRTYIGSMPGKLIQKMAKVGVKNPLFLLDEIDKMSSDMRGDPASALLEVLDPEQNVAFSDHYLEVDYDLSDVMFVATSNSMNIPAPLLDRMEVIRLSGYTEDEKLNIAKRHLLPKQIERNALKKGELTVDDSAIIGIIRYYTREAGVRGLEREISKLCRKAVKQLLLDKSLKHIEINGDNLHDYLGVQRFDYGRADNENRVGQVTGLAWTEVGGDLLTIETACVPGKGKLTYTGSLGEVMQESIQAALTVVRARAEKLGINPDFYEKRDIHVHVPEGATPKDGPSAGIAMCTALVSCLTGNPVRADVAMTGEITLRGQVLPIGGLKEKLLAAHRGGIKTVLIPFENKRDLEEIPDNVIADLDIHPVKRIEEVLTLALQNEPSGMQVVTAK
RTF Ca sens act: cardiac RTF calcium sensitivity activators, primary screen, biochemical, IANBD-TnC fluorescence, EC20 calcium; Troponin I, cardiac muscle (Homo sapiens) + Troponin T, cardiac muscle (Homo sapiens) + …; IANBD-labeled TnC RTF fluorescence at EC20 calcium; 0% EC20 calcium, 100% full calcium; activation, % at 7.2 µM; 340,000 compounds, 0.24% hits;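 active means activation above the mean over all tested compounds plus 3 SD, cut at about 30% in these data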;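 further: rise in fluorescence read as greater calcium sensitivity of cardiac thin filaments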
Cardiac RTF inh: cardiac RTF calcium sensitivity inhibitors, primary screen, biochemical, IANBD-TnC fluorescence, EC70 calcium; Troponin I, cardiac muscle (Homo sapiens) + Troponin T, cardiac muscle (Homo sapiens) + …; IANBD-labeled cardiac RTF, Ca2+ fluorescence; inhibition, % at 7.15 µM; 340,000 compounds, 0.12% hits; AID 493244, 2011;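 active means inhibition above the mean inhibition of all tested compounds plus 3 SD, cut at about 17% in these data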;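 further: assay run at fixed EC70 calcium of 1.6 mM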
Keap1 Nrf2 FP: Keap1-Nrf2 protein-protein interaction inhibitors, primary screen, biochemical, fluorescence polarization, single point | inhibition, % at 9.4 µM | Keap1 Kelch-Nrf2 peptide fluorescence polarization, 1536-well | AID 504523, 2011 | 340,000 compounds, 0.15% hits | Kelch-like ECH-associated protein 1 (Homo sapiens), Q14145; in the data active means inhibition above about 12%;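 further: human Keap1 Kelch domain with fluorescein labeled Nrf2 9mer peptide probe; 0% = neutral control wells and 100% = peptide positive control; higher means more block of Keap1 binding to Nrf2 peptide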
eLon confirm: E. coli Lon protease inhibitor retest, confirmation, biochemical, fluorescence polarization; 1,400 compounds, 31% hits; shares compounds with E coli Lon inh; purified E. coli Lon; inhibition, % at 7.94 µM; in the data active means inhibition above about 16%;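 further: 0% = enzyme with probe and DMSO and 100% = no enzyme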
* = called active by the depositor.

CCOC(=O)C(=O)N(CC)C1CCS(=O)(=O)C1 (stereo unspecified) was read as LANA DNA inh -2, E coli Lon inh 17*, RTF Ca sens act -2, Cardiac RTF inh -5, Keap1 Nrf2 FP 0 and eLon confirm -6.
`N#C/C(=C(/O)c1ccc(Br)s1)c1nc2ccccc2[nH]1` gave LANA DNA inh 1, E coli Lon inh 3, RTF Ca sens act -7, Cardiac RTF inh -6 and Keap1 Nrf2 FP 2.
CC(C)N(C)Cc1nnnn1CC(=O)N(C)Cc1ccc(F)cc1 was read as LANA DNA inh 0, E coli Lon inh -6, RTF Ca sens act 6, Cardiac RTF inh -6 and Keap1 Nrf2 FP 5.
CC(=O)n1nc(-c2ccc(C)cc2)nc1NCc1ccc(F)cc1 was read as LANA DNA inh -2, E coli Lon inh 18*, RTF Ca sens act 4, Cardiac RTF inh -5, Keap1 Nrf2 FP 4 and eLon confirm 2.
Screening COc1cc(OC)cc(C(=O)OCc2cc3ccccc3[nH]c2=O)c1 returned LANA DNA inh -1, E coli Lon inh 23*, RTF Ca sens act -8, Cardiac RTF inh 1, Keap1 Nrf2 FP -8 and eLon confirm -4.
COc1ccc(Cl)cc1NC(=O)CN(C)C(=O)Cn1cnnn1 was read as LANA DNA inh -1, E coli Lon inh 2, RTF Ca sens act -4, Cardiac RTF inh 1 and Keap1 Nrf2 FP -4.
`Oc1ccc2ccccc2c1N=Nc1ccc(F)cc1` gave LANA DNA inh -1, E coli Lon inh -4, RTF Ca sens act 13, Cardiac RTF inh -15 and Keap1 Nrf2 FP -3.
`CCOc1ccc(NS(=O)(=O)c2ccc(N)cc2)cc1` gave LANA DNA inh 1, E coli Lon inh -8, RTF Ca sens act -6, Cardiac RTF inh -16 and Keap1 Nrf2 FP -4.
`CC[n+]1ccccc1/C=C1\Sc2ccc(C)cc2N1C` gave LANA DNA inh -4, E coli Lon inh 4, RTF Ca sens act -2, Cardiac RTF inh -7 and Keap1 Nrf2 FP -4.
For N=c1c2c(-c3ccccc3)c(-c3ccccc3)n(Cc3ccco3)c2ncn1CCCN1CCOCC1 the results were LANA DNA inh 0, E coli Lon inh 14*, RTF Ca sens act -5, Cardiac RTF inh 2, Keap1 Nrf2 FP 0 and eLon confirm -1.
For O=C(COc1cccc(F)c1)Nc1nc(-c2ccccn2)cs1 the results were E coli Lon inh 7.
For COCCN(C(=O)C1=COCCO1)c1c(N)n(Cc2ccccc2)c(=O)[nH]c1=O the results were LANA DNA inh -2, E coli Lon inh 28*, RTF Ca sens act 2, Cardiac RTF inh 1, Keap1 Nrf2 FP 4 and eLon confirm 7.
Screening O=S(=O)(c1cccs1)N1CN(Cc2ccccc2)c2nc3ccccc3nc21 returned LANA DNA inh 1, E coli Lon inh -8, RTF Ca sens act 4, Cardiac RTF inh 1 and Keap1 Nrf2 FP -1.
Screening NC(=O)c1c(NC(=O)CSc2nnc(Cc3ccccc3)n2Cc2ccco2)sc2c1CCC2 returned LANA DNA inh 0, E coli Lon inh 22*, RTF Ca sens act 6, Cardiac RTF inh -5, Keap1 Nrf2 FP 2 and eLon confirm -6.
For Nc1ncc(-c2ccccc2)c(-c2ccc(O)cc2O)n1 the results were LANA DNA inh -2, E coli Lon inh 22*, RTF Ca sens act -1, Cardiac RTF inh -9, Keap1 Nrf2 FP 0 and eLon confirm 7.
Screening Cc1c(C=O)c2ccccn2c1C(=O)c1cccs1 returned LANA DNA inh 13, E coli Lon inh 31*, RTF Ca sens act 16, Cardiac RTF inh -6, Keap1 Nrf2 FP 4 and eLon confirm 22*.
Screening N#Cc1c(N2CCN(c3ccc([N+](=O)[O-])cc3)CC2)[n+](=O)c2ccc(Cl)cc2n1[O-] returned LANA DNA inh -1, E coli Lon inh 134*, RTF Ca sens act 14, Cardiac RTF inh -27, Keap1 Nrf2 FP -4 and eLon confirm 43*.
